For 40 molecules, growth results are on record in PubChem BioAssay (NCI).

Molecules are shown by their SMILES. About 83,000 compounds went through this panel and 20% of them were active in at least one assay; those are over-represented in the sample as a whole.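 Each cell line was grown in a 96-well plate and treated with one concentration of compound for 48 hours. Values below 10 were considered active.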 Activity calls are given as the source filed them.

The test system of the test is ACHN renal. Briefly: NCI-60 one-dose screen, 48 h (100 = growth as untreated, 0 = no growth, -100 = all killed). Particulars: 10 µM unless noted. On the procedure:
Growth inhibition of the ACHN human tumor cell line is measured as a screen for anti-cancer activity. Cells are grown in 96 well plates and exposed to the test compound for 48 hours. Compounds are tested at a single concentration, which is 10^-5 M for most compounds. The reported endpoint is percent growth (GI% or GIPRCNT), where numbers from 0 - 100% represent growth inhibition, and numbers from -100% - 0 represent cell death. For example, a value of 40 represents 60% growth inhibition. A value of 0 means no net growth occurred over the course of the experiment. A value of -40 indicates 40% of cells at the beginning of the experiment died by the end of the experiment. A value of -100 means all cells are dead at the end of the experiment.
NCI-60 Human Tumor Cell Lines Screen was performed using the standard one-dose NCI protocol, which is described in more detail at https://dtp.cancer.gov/discovery_development/nci-60/default.htm.
Compounds with GIPRCNT values below 10 were considered active. Activity score was based on GIPRCNT using the following formula: […]
Score is 0 for GIPRCNT values of 100 or above, 50 for GIPRCNT values of 0, and 100 for GIPRCNT values of -100.
Turning to `COc1cc(/C=C2\C=C(c3ccccc3)N(CCc3ccccc3)C2=O)cc(OC)c1OC`, the growth is 30.9% (inactive).

For the molecule `NC(N)=N/N=C/c1ccc(Br)cc1`, the growth was 44.5% (inactive). For `O=[N+]([O-])c1ccc2[nH]cc(-c3c4ccsc4cc4[nH]c5ccc([N+](=O)[O-])cc5c34)c2c1`, the growth was 24.5% (inactive). For `O=C(CC1Sc2ccccc2NC1=O)NNc1ccc(F)cc1` (stereo not given), the growth was 56.4% (inactive). Take `Cc1ccc(S(=O)(=O)NN/C(N)=N\S(=O)(=O)c2cc(C)c(Cl)cc2SCc2ccccc2)cc1`: the growth is 93.6% (inactive). For the molecule `O=C1CC(c2ccc3c(c2)OCO3)Nc2cc3c(cc21)OCO3` (stereo not given), the growth was 45.8% (inactive). For `C[C@@H]1CC[C@@H]2[C@@H]1[C@H](OC(=O)/C=C/c1ccccc1)[C@]1(CCCOCCOCCOCCOC(=O)CCCC[C@@H]3SC[C@@H]4NC(=O)N[C@@H]43)C[C@@H](OC(=O)CO)[C@@]2(C)O1` the value was 102% (inactive); for `Cc1cc(N(CCCNc2ccnc3cc(Cl)ccc23)Cc2ccccn2)nc(N2CCCC2)n1`, 93.5% (inactive); for `Cc1ccc2c(n1)C(=O)C(Oc1ccc(F)cc1)=CC2=O`, 9.92% (active).

On to `Cc1c(C(N)=O)sc2nc(C)n(/N=c3\scc(-c4ccccc4)n3Cc3ccccc3)c(=O)c12`, for which the growth is 7.27% (active). For `CN=C1C=CC(=C(c2ccc(N(C)C)cc2)c2ccc(N(C)C)cc2)C=C1` the value was -53.4% (active). For `COc1ccc(/C(C)=C(\c2ccc(Cl)cc2)c2ccc(OCCN(C)C)cc2)cc1F` the value was 92% (inactive); for `N#Cc1c(-c2ccc(C(F)(F)F)cc2)cc(N2CC(O)C2)n2c1nc1ccccc12`, 43.4% (inactive).

Take `Nc1c(C(=O)c2ccccc2)nnc2ncnn12`: the growth is 122% (inactive). Consider `Cc1cc(NS(=O)(=O)c2ccccc2)c(OS(=O)(=O)c2ccccc2)cc1C`, for which the growth is 104% (inactive). For `C=C1c2c(C)nn(-c3ccc(O)cc3)c2N(C)C23C[C@@H]1C1(C)c4c(C)nn(-c5ccc(O)cc5)c4N(C)C(C)(C[C@H]12)C3` (stereo not given in full) the value was 24.6% (inactive). The figure for `CC(C)c1ccc(C(=O)OC(=O)c2ccc(C(C)C)cc2)cc1` is 96% (inactive); for `Nc1c(-c2nc3ccccc3c(=O)[nH]2)nnn1-c1ccc(Cl)cc1` it is 87% (inactive). The figure for `CCCc1nc2ccccn2c1Nc1ccc(C(=O)NO)cc1` is 91.8% (inactive). `CCN(CC)CCCNC(=O)c1ccc(N)cc1`: the growth was 97.3% (inactive).

Consider `CCOC(=O)c1sc2ccc(NCc3nc[nH]c3C)cc2c1NC(=O)c1cc(OC)c(OC)c(OC)c1`, for which the growth was 65.1% (inactive). Turning to `N[C@@H]1CCC[C@H]1NCCCCN1C(=O)c2cccc3cccc(c23)C1=O`, the growth was 52.9% (inactive).

On to `COc1ccc(N=c2nc3sc4cc(Cl)ccc4n3c(N)c2C#N)cc1`, for which the growth was 98.2% (inactive). For `CN1CCN(c2ccc(Nc3ncc(Cl)c(NC[C@@H]4CCCO4)n3)cc2)CC1` the value was 1.78% (active); for `CCOC(=O)c1c2c(c(C)n1C)-c1nn(Cc3ccc(OC)cc3)cc1CC2`, 91.9% (inactive).

Turning to `CCNCCNc1cc(C2CCCC2)c(C#N)c2nc3ccccc3n12`, the growth is -34.7% (active). For `O=[N+]([O-])c1ccc(-c2cc3c(Nc4ccc(Sc5nc6ccccc6s5)c(Cl)c4)ncnc3s2)cc1` the value was 34.4% (inactive); for `COc1cc(CNC(=O)/C=C/C=C/c2ccc3c(c2)OCO3)ccc1OCc1cn(-c2ccc(Cl)c(Cl)c2)nn1`, -51% (active). The figure for `CN(C)CCn1cc(-c2ccc3c(Nc4ccc(CC(=O)Nc5cccc(F)c5)cc4)ncnc3c2)cn1` is -51.7% [30 µM] (active); for `Cc1cc(-c2ccc(N(C)C)cc2)c2sc(=O)[nH]c2n1` it is 83.2% (inactive). The figure for `Cc1c(C(=O)O[C@H]2[C@@H]3[C@H](C)CC[C@H]3[C@]3(C)O[C@@]2(C2CCCCC2)C[C@H]3OC(=O)CO)ccc2ccccc12` is -36.4% (active); for `CCCCCCCCc1cc[n+](CC(=O)c2ccc(Br)cc2)cc1` it is 9.78% (active); for `CC(C)OC(=O)NNC(=O)c1ccncc1` it is 96% (inactive). With `CSc1nc2sc3cc(Cl)ccc3n2c(=N)c1C#N`, the growth was 78.9% (inactive). The figure for `CC1=CC(=O)C(C(C)C)=CC1=Nc1cc(Br)c(O)c(Br)c1` is 57.8% (inactive); for `O=C(/C=C/C12c3ccccc3C(c3ccccc31)C1C(=O)N(c3ccc(Cl)cc3)C(=O)C12)c1ccccn1` (stereo not given) it is -35.4% (active). On to `N#C/C(=C\c1ccc(Br)cc1)n1nnc2ccccc21`, for which the growth was -16.7% (active).

For `COc1cc(-c2cc(-c3ccc(Nc4nc(Nc5ccccc5)nc(Nc5ccc(Cl)cc5)n4)cc3)nc(N)n2)cc(OC)c1OC`, the growth was 59.7% (inactive).

As for `C=C1C(=O)O[C@H]2[C@H]1CC/C(COC(=O)/C=C\C(=O)NCc1ccc(Cn3c(=O)sn(CCCC)c3=O)cc1)=C\CC[C@@]1(C)O[C@@H]21`, the growth is -100% (active). The figure for `C#C[C@]1(O)CC[C@H]2[C@@H]3CC=C4c5sc(N=C(N)N)nc5CC[C@]4(C)[C@H]3CC[C@@]21C` is -6.84% (active).
